{"source": "PubChem BioAssay (NCI)", "note": "Compounds without any hit were thinned out: in the full panel of roughly 83,000, 20% have a hit.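 The endpoint reported here, percent growth, reads 100 for growth as untreated, 0 for no net growth and -100 for all cells dead.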 A number with no mark means an inactive call. Active and inactive are the calls of the source. How the source made its calls: active means growth percent below 10; inactive means the rest."}
{"test_system": "SF-539 CNS", "assay": "NCI-60 one-dose screen, 48 h (100 = growth as untreated, 0 = no growth, -100 = all killed)", "conditions": "10 µM unless noted"}
{"molecule": "C[C@]12CC[C@@H]3c4cc(O)c(O)cc4CC[C@H]3[C@@H]1CC[C@@H]2O", "growth": "-1.85% (active)"}
{"molecule": "CCCOC(=O)C1(O)CCCC1", "growth": "88.1%"}
{"molecule": "COC1=CC(c2ccc[nH]2)=N/C1=C\\c1[nH]c(C)c(C(=O)CCCCC(=O)NCc2ccccc2)c1C", "growth": "56.6%"}
{"molecule": "O=C(NNC(=S)Nc1ccccc1)c1ccccn1", "growth": "31.5%"}
{"molecule": "COc1cc(NC(=O)CCl)ccc(=O)c1", "growth": "83.5%"}
{"molecule": "COc1ccc(S(=O)(=O)N2CCN(c3cc4c(cc3F)c(=O)c(C(=O)O)cn4C3CC3)CC2)c(OC)c1", "growth": "88.8%"}
{"molecule": "COc1ccc(Cn2cc(COc3cc(/C=C/C(=O)c4cc(OC)c(OC)c(OC)c4)ccc3OC)nn2)cc1", "growth": "49.2%"}
{"molecule": "COc1cc(C(=O)OCCCCCCCCCCC[P+](c2ccccc2)(c2ccccc2)c2ccccc2)ccc1O", "growth": "-57.3% (active)"}
{"molecule": "CC(C(=O)n1cc(-c2ccccc2)c(-c2ccccc2)c1)c1ccccc1", "note": "(stereo not drawn)", "growth": "104%"}
{"molecule": "C=CCOc1cccc(/C=C/C(=O)c2sc(Nc3cccnc3)nc2C)c1", "growth": "76.7%"}
{"molecule": "O=C(CCCn1c(=O)c2sc3ccccc3c2n2nnc(-c3ccccc3)c12)NCCc1cnc[nH]1", "growth": "-82.8% (active)"}
{"molecule": "CCC1CCc2nc3sc(C(=O)Nc4cccc(C)c4)c(N)c3cc2C1", "note": "(stereo not drawn)", "growth": "73.1%"}
{"molecule": "Cc1cccc(NC(=O)c2sc3nc4c(cc3c2N)CCCC4)c1", "growth": "48.5%"}
{"molecule": "COc1ccc(-c2cn[nH]c2-c2cc(OC)c3c(c2)OCCO3)cc1", "growth": "-34.3% (active)"}
{"molecule": "CC(C)C[C@H](NC(=O)Cn1ccc(NCc2ccccc2)cc1=O)B(O)O", "growth": "-29.4% (active)"}
{"molecule": "CC[C@H](C)[C@H]1NC(=O)[C@@H](N[C@](C)(O)[C@@H](N)CC(C)C)[C@@H](C)OC(=O)[C@H](Cc2ccc(OC)cc2)N(C)C(=O)[C@@H]2CCCN2C(=O)[C@H](CC(C)C)NC(=O)[C@@H](C)C(=O)[C@H](C(C)C)OC(=O)C[C@@H]1O", "growth": "-27.6% (active)"}
{"molecule": "CCNC(=O)C1CCCN1C(=O)C(CCCN=C(N)N)NC(=O)C(CC(C)C)NC(=O)C(CC(C)C)NC(=O)C(Cc1ccc(O)cc1)NC(=O)C(CO)NC(=O)C(Cc1c[nH]c2ccccc12)NC(=O)C(Cc1cnc[nH]1)NC(=O)C1CCC(=O)N1", "note": "(stereo not drawn)", "growth": "96.1%"}
{"molecule": "COC(=O)c1cc(-c2cccs2)c(C#N)c(N)c1C#N", "growth": "101%"}
{"molecule": "O=C1N=C(c2c(-c3[nH]c(=O)c4ccc(Br)cc4c3O)c(O)c3ccccc3c2O)C(=O)c2cc(Br)ccc21", "growth": "-57.7% (active)"}
{"molecule": "CC[C@]1(O)C[C@@H]2CN(Cc3c([nH]c4ccccc34)[C@@](C(=O)OC)(c3cc4c(cc3OC)N(C)[C@H]3[C@@](O)(C(=O)OC)[C@H](OC(C)=O)[C@]5(CC)[C@@H]6C[C@@H]6CN6CC[C@]43[C@@H]65)C2)C1", "growth": "-0.324% (active)"}
{"molecule": "CCOC(=O)[C@H](CSSc1ncnc2cc[nH]c12)NC(=O)[C@@H](C)c1ccc2cc(OC)ccc2c1", "growth": "11.4%"}
{"molecule": "Cc1nc(Nc2cccnc2)sc1C(=O)/C=C/c1ccc(F)cc1", "growth": "18.2%"}
{"molecule": "COc1ccc(C2=CC(c3ccc(Oc4ccnc5cc(Cl)ccc45)c(OC)c3)c3c(nc(OC)[nH]c3=O)N2)cc1", "note": "(stereo not drawn)", "growth": "105%"}
{"molecule": "COc1ccccc1CNCCCN1C(=O)c2ccc3c4c(ccc(c24)C1=O)C(=O)N(CCCNCCCCNCCCCN)C3=O", "growth": "11%"}
{"molecule": "Cc1cc(C)c(S(=O)(=O)N2CCN(c3cc4c(cc3F)c(=O)c(C(=O)O)cn4C3CC3)CC2)c(C)c1", "growth": "46.5%"}
{"molecule": "COc1ccc(C(=O)/C=C/c2cc(C(=O)c3cc(OC)c(OC)c(OC)c3)ccc2OC)cc1", "growth": "55%"}
{"molecule": "NC(=O)NC(=O)/C=C/C(=O)OCCCl", "growth": "105%"}
{"molecule": "COc1cc2nc(N3CCC[C@@H](NC4=CC(=O)c5ccccc5C4=O)C3)nc(N)c2cc1OC", "growth": "-99.9% (active)"}
{"molecule": "O=S(=O)(c1ccccc1)n1ccc(-c2ccc3c(c2)CCO3)n1", "growth": "86.7%"}
{"molecule": "O=C(CNc1ccc(Cl)cc1)Nc1ccc(-c2nc3ccccc3s2)cc1", "growth": "78.1%"}
{"molecule": "COc1ccc(/C=C2\\CCCC3=C2NC(C)=NC3c2ccc(OC)c(OC)c2)cc1OC", "note": "(stereo not drawn)", "growth": "17.1%"}
{"molecule": "COc1cc(OC)c(C(=O)/C=C/c2ccc(C(F)(F)F)cc2)c(OC)c1", "growth": "68.7%"}
{"molecule": "O=C(CCl)NCCNc1nccc(Nc2ccc(S(=O)(=O)Nc3ccccn3)cc2)n1", "growth": "-15.2% (active)"}
{"molecule": "O=C(O)c1ccc(-n2c(=O)c3ccccc3c3ccccc3c2=O)cc1", "growth": "97.1%"}
{"molecule": "Cc1nn(-c2ccc(Cl)cc2)c(=O)n1CCOc1ccccc1Cl", "growth": "108%"}
{"molecule": "CC(C)(C)OC(=O)N[C@@H](Cc1ccccc1)C(=O)N(Cc1ccccc1)C1(C(=O)NCc2ccccc2)CCN(Cc2ccccc2)CC1", "growth": "47.2%"}
{"molecule": "COc1ccc(C(=O)c2cc(OC)c(OC)c(OC)c2)cc1/C=C/C(=O)c1ccc(OC)c(OC)c1", "growth": "-23.5% (active)"}
{"molecule": "CCCCNC(=O)NS(=O)(=O)c1ccc(N2N=C(c3ccc(C)cc3C)CC2c2ccc(OC)cc2)cc1", "note": "(stereo not drawn)", "growth": "69.7%"}
